KDM4E inh: blocks human JMJD2E demethylase activity; JMJD2E catalytic domain, FDH-coupled NADH fluorescence (FDH is formaldehyde dehydrogenase); Potency, µM (doses to about 57.1 µM), usual class: inhibitors; 230,000 tested, 1.6% active; active = well fitted inhibition curve with a large enough effect, not every such curve was filed as active; inconclusive = small, poorly fitted or top-dose-only effect, or another doubt; inactive = no such curve, though single readings can be large or run the other way; note: nearly all actives have a fitted effect of over 50% in size
Target sequence (B2RXH2 1-337 limits assumed): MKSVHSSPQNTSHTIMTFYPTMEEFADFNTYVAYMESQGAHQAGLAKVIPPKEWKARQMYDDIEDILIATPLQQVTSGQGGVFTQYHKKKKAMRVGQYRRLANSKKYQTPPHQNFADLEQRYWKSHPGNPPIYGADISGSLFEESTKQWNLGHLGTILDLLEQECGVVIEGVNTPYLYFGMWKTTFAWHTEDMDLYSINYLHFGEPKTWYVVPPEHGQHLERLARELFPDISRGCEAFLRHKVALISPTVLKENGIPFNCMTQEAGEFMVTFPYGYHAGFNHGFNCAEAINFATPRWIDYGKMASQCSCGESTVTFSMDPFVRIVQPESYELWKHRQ
Tau ThT inhib: inhibitors of human tau fibril formation, thioflavin T binding; 270,000 tested, 2.1% active; Potency, µM (titrated, usually from 57.4 µM), hits mostly inhibitors; recombinant tau K18 P301L, heparin-induced fibrillization, ThT fluorescence; P10636; note: nearly all actives have a fitted effect of over 55% in size
Target sequence (P10636 561-689 P618L limits assumed): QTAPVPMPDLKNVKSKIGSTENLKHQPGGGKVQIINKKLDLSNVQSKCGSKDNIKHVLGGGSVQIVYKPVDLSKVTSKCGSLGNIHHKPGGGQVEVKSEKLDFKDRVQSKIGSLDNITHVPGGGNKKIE
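Using a mix of unlabeled (15 uM) and Alexa 594-labeled (0.24 uM) tau K18 P301L, heparin-triggered fibrillization over 6 hr at 37 C was scored by ThT fluorescence.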
Tau FP inhib: tau fibrillization inhibition (FP) | 280,000 tested, 0.39% active | K18 P301L tau heparin fibrillization, Alexa594 FP, 6 h | Potency, µM (series often up to 57.7 µM), hits mostly inhibitors; note: nearly all actives have a fitted effect of over 55% in size
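K18 P301L tau (15 uM unlabeled/0.24 uM Alexa 594-labeled, final) + compound + heparin 20 uM final; 100 mM NaOAc pH 7; 6 hr 37 C; ThT 30 uM final added, 1 hr RT; FP ex 555/em 632 nm.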
Coupling enz: counter-screen for Giardia aldolase inhibitors: coupling enzyme system; coupling enzyme system counterscreen, AmpLite Red fluorescence; activity change, negative = inhibition, % at 58.2 µM, hits read low; 290,000 tested, 0.67% active; in the data active = activity change below about -30%
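Compounds tested against the coupling enzymes alone at 57.5 uM final; readout was AmpLite Red fluorescence (525/598 nm) after 20 min at RT.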
Tau fluor cs: counter-screen for tau fibril formation inhibitors. tau K18 P301L Alexa594 fluorescence, heparin fibrillization. Potency, µM (top dose mostly 57.7 µM). 280,000 tested, 0.93% active. AID 1463; note: nearly all actives have a fitted effect of over 55% in size
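Human tau K18 P301L (15 uM unlabeled, 0.24 uM Alexa 594-labeled) in 100 mM sodium acetate pH 7 with 20 uM heparin, 6 hr at 37 C. ThT 30 uM added, 1 hr ambient; Alexa 594 FP and total fluorescence read at 555/632 nm.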
Each line names hits and unclear results; the compound was inactive in the other large screens; ! = a repeat was not active; [ ] = dose if it differs, or a comment. A selection: hits, their analogues and other compounds. The true share with any hit is near 3%. Unless noted, calls come from the whole dose curve; as a rule, active = well fitted curve in the direction sought with a large enough effect; inconclusive = small, poorly fitted or top-dose-only effect, or another doubt; inactive = no such curve, though single readings can be large; an effect the other way counts as inactive or inconclusive.

COc1cccc(C2=Nn3c(nnc3-c3cc(OC)ccc3OC)SC2)c1	none (no result: KDM4E inh, Tau ThT inhib, Tau FP inhib, Tau fluor cs)
O=C(NCCCN1CCN(c2cccc(Cl)c2)CC1)c1ccc2nc(Cc3ccccc3)oc2c1	Tau ThT inhib inconclusive, Tau fluor cs inconclusive (no result: KDM4E inh, Coupling enz)
CC1=C(CC(=O)c2ccccc2)C(=O)c2ccccc2C1=O	KDM4E inh inconclusive, Tau ThT inhib inconclusive, Coupling enz -36, Tau fluor cs inconclusive
CCN(CC)S(=O)(=O)c1ccc2c(c1)N(CC(=O)Nc1ccc(OC)cc1)C(=O)CS2	none (no result: KDM4E inh, Coupling enz)
Cc1cc(C2=NNC(=Nc3ccc(S(=O)(=O)N4CCOCC4)cc3)SC2)c(C)n1C	KDM4E inh 8.91µM, Tau ThT inhib inconclusive
COc1ccccc1-c1coc2c(CN(C)C)c(O)ccc2c1=O	none (no result: KDM4E inh, Tau ThT inhib, Tau FP inhib, Tau fluor cs)
CCCCC1=CC2=C(c3ccco3)C(=O)C(C)(OC(=O)c3cccs3)C(=O)C2=CO1 (configuration not stated)	Tau ThT inhib inconclusive, Tau FP inhib inconclusive
COC(=O)CCCC1=CC2=C(c3ccccc3)C(=O)C(C)(OC(=O)C3CCCC3)C(=O)C2=CN1CC(C)C (configuration not stated)	KDM4E inh 18µM!, Tau ThT inhib inconclusive
O=C1CC(c2ccco2)CC(O)=C1C=NCCO (configuration not stated)	none
CC(C)c1ccc2c(c1)C1(NN=C(c3ccccc3)S1)C(=O)N2 (configuration not stated)	Tau ThT inhib 25µM, Tau fluor cs inconclusive
Oc1ccc2oc3c(c2c1C=NCc1ccncc1)CCCC3	KDM4E inh inconclusive, Tau ThT inhib 15.8µM, Tau FP inhib inconclusive, Coupling enz -35.5, Tau fluor cs inconclusive
COc1cc(C2CC(=O)Oc3ccc(O)cc32)cc(OC)c1OC (configuration not stated)	Tau ThT inhib inconclusive (no result: KDM4E inh)
CC(=O)O[C@@H]1C(CO[Si](C)(C)C(C)(C)C)=C(Br)C(=O)[C@@H]2O[C@]12C	Tau ThT inhib 28µM, Tau FP inhib inconclusive
COc1ccc2nc(NNC(=O)c3cc(=O)c4ccccc4o3)sc2c1	KDM4E inh 32µM, Tau ThT inhib 4.5µM, Tau fluor cs inconclusive
O=C1C(Cl)=C(NS(=O)(=O)c2ccc([N+](=O)[O-])cc2)C(=O)c2ccccc21	Tau ThT inhib 2µM, Tau FP inhib 8.9µM, Tau fluor cs 2.5µM[quencher]
CC1(OC(=O)CCc2ccccc2)C(=O)C=C2C=C(c3ccc(C#N)cc3)N(C3CCCC3)C=C2C1=O (configuration not stated)	KDM4E inh 20µM, Tau ThT inhib inconclusive
CCOC(=O)c1cnc2ccc(OCC)cc2c1NCc1ccccc1	Tau ThT inhib inconclusive, Coupling enz -44
COC(=O)CCCC1=CC2=C(c3ccccc3)C(=O)C(C)(OC(=O)C3CCCC3)C(=O)C2=CN1CC1CC1 (configuration not stated)	KDM4E inh 11µM!, Tau ThT inhib inconclusive
CC1=CC(c2ccc(Cl)cc2)n2nc(NS(=O)(=O)c3ccc(C)cc3)nc2N1 (configuration not stated)	KDM4E inh inconclusive, Tau ThT inhib inconclusive
COc1cc(-c2nc3ccccn3c2/N=C/c2ccc(F)cc2)ccc1O	KDM4E inh inconclusive, Tau ThT inhib inconclusive
CCOC(=O)C1=C(C)N=C2c3ccccc3C(=O)C2C1c1ccc(C)cc1 (configuration not stated)	KDM4E inh 31.6µM, Tau ThT inhib inconclusive
CCN(CC)S(=O)(=O)c1ccc(C(=O)/C=C/c2ccc(-c3ccc([N+](=O)[O-])cc3)o2)cc1	Tau ThT inhib inconclusive, Tau fluor cs inconclusive
CCCCOc1ccc(/C(O)=C2/C(=O)C(=O)N(CCCOC)C2c2ccncc2)cc1 (configuration not stated)	KDM4E inh inconclusive
O=[N+]([O-])c1ccc(O)c2cccnc12	Tau ThT inhib inconclusive
CCCCC[C@H](O)/C=C/C=C\C/C=C\CCCCC(=O)O	none
COc1ccc(C2Nc3ccc4ccccc4c3-c3c2c(=O)oc2ccccc32)cc1 (configuration not stated)	KDM4E inh 3.2µM, Tau FP inhib inconclusive, Tau fluor cs inconclusive
NS(=O)(=O)c1ccc(NCc2ccccc2OCc2ccccc2F)cc1	none (no result: Coupling enz)
O=C1OC(NC(=O)c2ccccc2)C(n2cc(CO)nn2)=C1Cl (configuration not stated)	Tau ThT inhib 7.08µM, Tau FP inhib inconclusive
Cc1ccc(C2C(/C=C3/SC(=S)NC3=O)=C(c3cccs3)Oc3ccccc32)cc1 (configuration not stated)	Tau ThT inhib 12.6µM, Tau fluor cs inconclusive
COc1ccc(CCN2CCC[C@H](CN3CCc4cc(OC)c(OC)cc4CC3=O)C2)cc1OC	none (no result: KDM4E inh, Tau ThT inhib, Tau FP inhib, Tau fluor cs)
Cc1nn2c(NCC(C)C)c3c(nc2c1-c1ccccc1)CCC3	KDM4E inh inconclusive

High-throughput results deposited in PubChem by National Center for Advancing Translational Sciences (NCATS).
